Source: PubChem BioAssay (NCI)
Where “and” joins values, the source holds several entries; their conditions need not be identical. Equal entries are not always repeated. The panel holds about 83,000 compounds, 20% with a hit somewhere; the sample as a whole holds those more often.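 Step 1: grow cells in 96-well plates. Step 2: add test compound at a single concentration. Step 3: incubate 48 h. Step 4: record percent growth.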 Calls of active or inactive are those of the source. How the source made its calls: active means growth percent below 10; inactive means the rest.

What was measured:
Assay in all cases: NCI-60 one-dose screen, 48 h (100 = growth as untreated, 0 = no growth, -100 = all killed)
OVCAR-8 ovarian = system: OVCAR-8 ovarian
OVCAR-5 ovarian = system: OVCAR-5 ovarian
OVCAR-4 ovarian = system: OVCAR-4 ovarian
SK-OV-3 ovarian = system: SK-OV-3 ovarian
IGROV1 ovarian = system: IGROV1 ovarian
OVCAR-3 ovarian = system: OVCAR-3 ovarian
T-47D breast = system: T-47D breast
BT-549 breast = system: BT-549 breast
MDA-MB-435 melanoma = system: MDA-MB-435 melanoma
HS 578T breast = system: HS 578T breast

Measured: growth

O=C1c2ccccc2C(=O)C(Cl)C1Cl (stereo not given)
active: OVCAR-4 ovarian; 10 µM unless noted -89% | OVCAR-3 ovarian; 10 µM unless noted -75.2% | T-47D breast; 10 µM unless noted -38%
inactive: OVCAR-8 ovarian; 10 µM 91.9% | OVCAR-5 ovarian; 10 µM unless noted 112% | SK-OV-3 ovarian; 10 µM unless noted 99.5% | IGROV1 ovarian; 10 µM unless noted 78.4% | BT-549 breast; 10 µM unless noted 78.5% | MDA-MB-435 melanoma; 10 µM unless noted 95.9%

CC[C@@]1(O)C(=O)OCc2c1cc1n(c2=O)Cc2cc3ccccc3nc2-1
active: OVCAR-5 ovarian; 10 µM unless noted -1.11% | OVCAR-4 ovarian; 10 µM unless noted -36.2% | SK-OV-3 ovarian; 10 µM unless noted 7.05% | IGROV1 ovarian; 10 µM unless noted -62.2% | OVCAR-3 ovarian; 10 µM unless noted -34% | T-47D breast; 10 µM unless noted -7.95% | BT-549 breast; 10 µM unless noted -39.9% | MDA-MB-435 melanoma; 10 µM unless noted -81.5%
inactive: HS 578T breast; 10 µM unless noted 22.6%

CC1=C(CO)C2=C(C)C3(CC3)[C@@](C)(O)C(=O)C2=C1
inactive: OVCAR-5 ovarian; 10 µM unless noted 14.3% | SK-OV-3 ovarian; 10 µM unless noted 16.3% | MDA-MB-435 melanoma; 10 µM unless noted 10.7%
active: OVCAR-3 ovarian; 10 µM unless noted -1.49% | HS 578T breast; 10 µM unless noted 8.86% | T-47D breast; 10 µM unless noted 7.12% | BT-549 breast; 10 µM unless noted -55.8%

CC[n+]1c(-c2ccccc2)c2cc(N)ccc2c2ccc(N)cc21
active: IGROV1 ovarian; 10 µM unless noted 9.12% | OVCAR-3 ovarian; 10 µM unless noted -0.305% | HS 578T breast; 10 µM unless noted 3.75% | BT-549 breast; 10 µM unless noted -35.7% | MDA-MB-435 melanoma; 10 µM unless noted -36%
inactive: OVCAR-8 ovarian; 10 µM 18.6% | OVCAR-5 ovarian; 10 µM unless noted 49.4% | OVCAR-4 ovarian; 10 µM unless noted 11.6% | SK-OV-3 ovarian; 10 µM unless noted 47.3% | T-47D breast; 10 µM unless noted 11.2%

Oc1cc[c]([Hg][Cl])cc1
inactive: OVCAR-8 ovarian; 10 µM 105% | OVCAR-5 ovarian; 10 µM unless noted 116% | OVCAR-4 ovarian; 10 µM unless noted 100% | SK-OV-3 ovarian; 10 µM unless noted 135% | IGROV1 ovarian; 10 µM unless noted 87.8% | OVCAR-3 ovarian; 10 µM unless noted 91% | HS 578T breast; 10 µM unless noted 85.5% | BT-549 breast; 10 µM unless noted 128% | MDA-MB-435 melanoma; 10 µM unless noted 96%

COc1cccc2c1cc([N+](=O)[O-])c1c(C(=O)O)cc3c(c12)OCO3
inactive: OVCAR-8 ovarian; 10 µM 55.2% | OVCAR-5 ovarian; 10 µM unless noted 106% and 85.3% | OVCAR-4 ovarian; 10 µM unless noted 82.8% and 141% | SK-OV-3 ovarian; 10 µM unless noted 86% and 95.1% | IGROV1 ovarian; 10 µM unless noted 58.6% and 59.2% | OVCAR-3 ovarian; 10 µM unless noted 76.5% and 103% | HS 578T breast; 10 µM unless noted 107% and 110% | T-47D breast; 10 µM unless noted 91.3% and 84.2% | BT-549 breast; 10 µM unless noted 91.7% and 102% | MDA-MB-435 melanoma; 10 µM unless noted 93.1% and 100%

CCOC(=O)C(NC(=O)C(Cc1ccc(N(CCCl)CCCl)cc1)NC(C)=O)C(C)C (stereo not given)
inactive: OVCAR-8 ovarian; 10 µM 83.1% | OVCAR-5 ovarian; 10 µM unless noted 105% | OVCAR-4 ovarian; 10 µM unless noted 96.4% | SK-OV-3 ovarian; 10 µM unless noted 82.5% | IGROV1 ovarian; 10 µM unless noted 79.3% | OVCAR-3 ovarian; 10 µM unless noted 92.5% | HS 578T breast; 10 µM unless noted 101% | T-47D breast; 10 µM unless noted 74.5% | BT-549 breast; 10 µM unless noted 87% | MDA-MB-435 melanoma; 10 µM unless noted 101%

COc1ccc(OC)c(/C=C/[N+](=O)[O-])c1
active: IGROV1 ovarian; 10 µM unless noted -4.14% | OVCAR-3 ovarian; 10 µM unless noted -59% | HS 578T breast; 10 µM unless noted 4.59% | BT-549 breast; 10 µM unless noted -45.5% | MDA-MB-435 melanoma; 10 µM unless noted 7.04%
inactive: OVCAR-8 ovarian; 10 µM 11.8% | OVCAR-5 ovarian; 10 µM unless noted 20.2% | SK-OV-3 ovarian; 10 µM unless noted 64.7% | T-47D breast; 10 µM unless noted 16.6%

CCC1(O)CC(OC2CC(N(C)C)C(OC3CC4OC5CC(=O)C(C)OC5OC4C(C)O3)C(C)O2)c2c(cc3c(c2O)C(=O)c2c(O)ccc(O)c2C3=O)C1C(=O)OC (stereo not given)
inactive: SK-OV-3 ovarian; 10 µM unless noted 16.1%
active: OVCAR-5 ovarian; 10 µM unless noted -16.1% | OVCAR-4 ovarian; 10 µM unless noted -53.9% | IGROV1 ovarian; 10 µM unless noted -78.1% | OVCAR-3 ovarian; 10 µM unless noted 4.8% | HS 578T breast; 10 µM unless noted -37% | T-47D breast; 10 µM unless noted -2.73% | BT-549 breast; 10 µM unless noted -76.3% | MDA-MB-435 melanoma; 10 µM unless noted -94.1%

COC1CC(CC2CCC(C)C(C(C)C(=O)O)O2)OC2(OC(C)(C3CCC(C)(C4OC(C5OC(O)(CO)C(C)CC5C)CC4C)O3)CC2C)C1C (stereo not given)
active: OVCAR-3 ovarian; 10 µM unless noted 9.34% | BT-549 breast; 10 µM unless noted -52.6% | MDA-MB-435 melanoma; 10 µM unless noted -91.7%
inactive: OVCAR-5 ovarian; 10 µM unless noted 14% | SK-OV-3 ovarian; 10 µM unless noted 44% | HS 578T breast; 10 µM unless noted 14.3% | T-47D breast; 10 µM unless noted 15.9%

NCCc1ccc(OCc2ccccc2)c(OCc2ccccc2)c1
inactive: OVCAR-8 ovarian; 10 µM 79.3% | OVCAR-5 ovarian; 10 µM unless noted 105% | OVCAR-4 ovarian; 10 µM unless noted 86.3% | SK-OV-3 ovarian; 10 µM unless noted 91.2% | IGROV1 ovarian; 10 µM unless noted 75.2% | OVCAR-3 ovarian; 10 µM unless noted 88.3% | HS 578T breast; 10 µM unless noted 126% | T-47D breast; 10 µM unless noted 69.2% | BT-549 breast; 10 µM unless noted 89.4% | MDA-MB-435 melanoma; 10 µM unless noted 88.1%

S=C(SSC(=S)N1CCCCC1)N1CCCCC1
inactive: OVCAR-8 ovarian; 10 µM 92.4% | OVCAR-5 ovarian; 10 µM 114% | OVCAR-4 ovarian; 10 µM 85.2% | SK-OV-3 ovarian; 10 µM 110% | SK-OV-3 ovarian; 100 µM 45.7% | IGROV1 ovarian; 10 µM 99.5% | IGROV1 ovarian; 100 µM 50.2% | OVCAR-3 ovarian; 10 µM 105% | HS 578T breast; 10 µM 111% | HS 578T breast; 100 µM 59.7% | T-47D breast; 10 µM 100% | BT-549 breast; 10 µM 92% | MDA-MB-435 melanoma; 10 µM 99.3%
active: OVCAR-8 ovarian; 100 µM -43.4% | OVCAR-5 ovarian; 100 µM -85.8% | OVCAR-4 ovarian; 100 µM -51.1% | OVCAR-3 ovarian; 100 µM -68.7% | T-47D breast; 100 µM -28.4% | BT-549 breast; 100 µM -1.94% | MDA-MB-435 melanoma; 100 µM -30.9%

COC1=C(C)C(=O)C2=C(C1=O)C(CO)N1C(C#N)C3CC4C(C1C2N1CCOC41)N3C (stereo not given)
inactive: OVCAR-5 ovarian; 10 µM unless noted 11.1% | SK-OV-3 ovarian; 10 µM unless noted 42.4%
active: OVCAR-3 ovarian; 10 µM unless noted -18.7% | HS 578T breast; 10 µM unless noted -55.2% | T-47D breast; 10 µM unless noted -16.8% | BT-549 breast; 10 µM unless noted -64.3% | MDA-MB-435 melanoma; 10 µM unless noted -64.2%

Cc1cc(N=Nc2ccccc2C)ccc1N
inactive: OVCAR-8 ovarian; 10 µM 82.1% | OVCAR-5 ovarian; 10 µM unless noted 84.7% | OVCAR-4 ovarian; 10 µM unless noted 69.2% | SK-OV-3 ovarian; 10 µM unless noted 99.1% | IGROV1 ovarian; 10 µM unless noted 77.1% | OVCAR-3 ovarian; 10 µM unless noted 73.2% | T-47D breast; 10 µM unless noted 59% | BT-549 breast; 10 µM unless noted 69.7% | MDA-MB-435 melanoma; 10 µM unless noted 82.9%
